# Values without a mark were called inactive.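 How the source made its calls, unless noted: active means inhibition over a set limit, the all-compound mean plus 3 SD, in both replicate runs; inconclusive means over that limit in just one replicate run; inactive means at or under that limit in both runs.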 Results filed as inconclusive are left out.
# Assay: viability of PTEN-null HCT116 cells – cell-based, HCT116 clonal line, CellTiter-Glo, pilot screen (AID 824;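 active means viability at or below 27.92% in each of two runs, the all-compound median minus 4 SD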;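 further: 0% = 20 µM Hyamine control and 100% = vehicle cell control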)
# Conditions: HCT116 PTEN-deleted viability, 60 h, at 10 µM, active compounds read low
row,SMILES,viability [%]
1,O=C(CSCc1ccco1)Nc1cc(C(F)(F)F)ccc1N1CCOCC1,79.1
2,Cc1nc2ccccc2c2nc3ccccc3n12,62.4
3,O=C1C(=C2CCCCC2)SC(=S)N1Cc1ccco1,84.4
4,COc1ccc(-c2n[nH]c(C(F)(F)F)c2-c2cc3ccccc3o2)c(O)c1,55
5,COc1ccccc1N1CCN(C(CNC(=O)c2ccco2)c2cccnc2)CC1 (configuration not stated),77
6,O=C(c1cc(-c2ccccc2O)on1)N1CCc2ccccc2C1,90.5
7,c1cn2cc(-c3ccc4c(c3)OCO4)nc2s1,90.7
8,CCCOc1ccc(C(=O)Nc2cc(-c3nn4c(C)nnc4s3)ccc2C)cc1,92.9
9,COc1ccc2cc(C(=O)Nc3c(C)n(C)n(-c4ccccc4)c3=O)sc(=O)c2c1OC,92.6
10,COC(=O)CSCc1nc2ccccc2[nH]c1=O,94.8
11,COc1ccc(NC(=O)CC2SC(=Nc3ccccc3)NC2=O)c(OC)c1 (configuration not stated),92

# Assay: RAM pathway blockade in budding yeast – dse1pr::URA3 reporter, 5-FOA selection, pilot screen (AID 869);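 further: 0% = DMSO wells with no growth and 100% = 10 µM 1-NA-PP1 with full growth; RAM network block rescues cells from 5-FOA so hits raise OD615 growth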
# Conditions: S. cerevisiae dse1pr::URA3 5-FOA growth, OD615, 2 d; at 10 µM; active compounds read high; strain carries analog-sensitive mutant Cbk1 kinase
row,SMILES,inhibition [%]
1,O=C(CSCc1ccco1)Nc1cc(C(F)(F)F)ccc1N1CCOCC1,1.91
2,Cc1nc2ccccc2c2nc3ccccc3n12,3.25
3,O=C1C(=C2CCCCC2)SC(=S)N1Cc1ccco1,0.825
4,COc1ccc(-c2n[nH]c(C(F)(F)F)c2-c2cc3ccccc3o2)c(O)c1,-1.46
5,COc1ccccc1N1CCN(C(CNC(=O)c2ccco2)c2cccnc2)CC1 (configuration not stated),2.23
6,O=C(c1cc(-c2ccccc2O)on1)N1CCc2ccccc2C1,0.485
7,c1cn2cc(-c3ccc4c(c3)OCO4)nc2s1,1.96
8,CC(Sc1nc2ccccc2s1)C(=O)N1CCOCC1 (configuration not stated),1.84
9,CC(C)Sc1nc(O)c(Cc2ccccc2)c(=O)[nH]1,2.81
10,CCCOc1ccc(C(=O)Nc2cc(-c3nn4c(C)nnc4s3)ccc2C)cc1,1.7
11,COc1ccc2cc(C(=O)Nc3c(C)n(C)n(-c4ccccc4)c3=O)sc(=O)c2c1OC,2.33
12,COC(=O)CSCc1nc2ccccc2[nH]c1=O,0.08
13,COc1ccc(NC(=O)CC2SC(=Nc3ccccc3)NC2=O)c(OC)c1 (configuration not stated),2.23

# Assay: RAM signaling pathway blockade in yeast – S. cerevisiae, Pdr1DBD-CYC8 efflux-inhibited sensitized strain, primary screen (AID 1298;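 active means RAM network inhibition above 8.4% in each of two replicates, 3 SD over the compound average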;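 further: 0% = DMSO untreated cells without growth and 100% = 10 µM 1-NA-PP1 full growth; higher means more yeast growth rescued from 5-FOA killing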)
# Conditions: S. cerevisiae cbk1-as DSE1-URA3 strain, 5-FOA growth OD615, 2 d; at 50 µM; active compounds read high
row,SMILES,RAM network inhibition [%]
1,O=C(CSCc1ccco1)Nc1cc(C(F)(F)F)ccc1N1CCOCC1,4.46
2,Cc1nc2ccccc2c2nc3ccccc3n12,0.87
3,O=C1C(=C2CCCCC2)SC(=S)N1Cc1ccco1,2.66
4,COc1ccc(-c2n[nH]c(C(F)(F)F)c2-c2cc3ccccc3o2)c(O)c1,-1.35
5,COc1ccccc1N1CCN(C(CNC(=O)c2ccco2)c2cccnc2)CC1 (configuration not stated),-0.32
6,O=C(c1cc(-c2ccccc2O)on1)N1CCc2ccccc2C1,7.78
7,c1cn2cc(-c3ccc4c(c3)OCO4)nc2s1,0.64
8,CC(Sc1nc2ccccc2s1)C(=O)N1CCOCC1 (configuration not stated),6.03
9,CC(C)Sc1nc(O)c(Cc2ccccc2)c(=O)[nH]1,6.91
10,CCCOc1ccc(C(=O)Nc2cc(-c3nn4c(C)nnc4s3)ccc2C)cc1,3.75
11,COc1ccc2cc(C(=O)Nc3c(C)n(C)n(-c4ccccc4)c3=O)sc(=O)c2c1OC,0.16
12,COC(=O)CSCc1nc2ccccc2[nH]c1=O,1.09
13,COc1ccc(NC(=O)CC2SC(=Nc3ccccc3)NC2=O)c(OC)c1 (configuration not stated),7.78

# From PubChem BioAssay
